Results on eleven compounds are retold here after PubChem BioAssay (EPA / NIEHS).

Results filed as inconclusive are left out. The source made the active and inactive calls. How the source made its calls, unless noted: active means hit-call score of the fitted dose curve at least 0.9, where 1 is the maximum; inactive means score below 0.9.

Experiment [1] can be described thus: CCTE_Harrill_HTTr_Viability_DMEM_6hr: (Pilot) CCTE's 6-hour Cell Viability Assessment for the High-Throughput Transcriptomics (HTTr) Platform, in MCF-7 cells cultured in DMEM + 10% fetal bovine serum, Harrill Lab (AID 2283973). An outline of the steps:
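MCF-7 cells in DMEM + 10% FBS, eight-point dilution series, 6 h exposure. Membrane integrity by propidium iodide exclusion with high-content imaging; bidirectional fit versus DMSO.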

Experiment [2] is described as follows: CCTE_Harrill_HTTr_Viability_DMEM_12hr: (Pilot) CCTE's 12-hour Cell Viability Assessment for the High-Throughput Transcriptomics (HTTr) Platform, in MCF-7 cells cultured in DMEM + 10% fetal bovine serum, Harrill Lab (AID 2283974). Summed up: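 MCF-7 cells in DMEM + 10% FBS exposed 12 h to an eight-point dilution series; membrane integrity scored by propidium iodide exclusion with high-content imaging, bidirectional fitting versus DMSO.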

A short description of experiment [3]: CCTE_Harrill_HTTr_Viability_DMEM_24hr: (Pilot) CCTE's 24-hour Cell Viability Assessment for the High-Throughput Transcriptomics (HTTr) Platform, in MCF-7 cells cultured in DMEM + 10% fetal bovine serum, Harrill Lab (AID 2283975). Summed up:
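MCF-7 cells in DMEM with 10% FBS exposed for 24 hours to an eight-point dilution series. Membrane integrity by propidium iodide exclusion with high content imaging; bidirectional fit against DMSO.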

Experiment [4] is described as follows: CCTE_Harrill_HTTr_Viability_PRF_DMEM_6hr: (Pilot) CCTE's 6-hour Cell Viability Assessment for the High-Throughput Transcriptomics (HTTr) Platform, in MCF-7 cells cultured phenol red-free DMEM + 10% charcoal-stripped fetal bovine serum, Harrill Lab (AID 2283976). An outline of the steps: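 MCF-7 cells in phenol red-free DMEM with 10% charcoal-stripped FBS exposed 6 hours to an eight-point dilution series. Propidium iodide exclusion imaged; curves fitted bidirectionally against DMSO.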

Experiment [5] can be described thus: CCTE_Harrill_HTTr_Viability_PRF_DMEM_12hr: (Pilot) CCTE's 12-hour Cell Viability Assessment for the High-Throughput Transcriptomics (HTTr) Platform, in MCF-7 cells cultured in phenol red-free DMEM + 10% charcoal-stripped fetal bovine serum, Harrill Lab (AID 2283977). Summed up: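 MCF-7 cells in phenol red-free DMEM with 10% charcoal-stripped FBS exposed 12 hours to an eight-point dilution series. Viability assessed by high-content imaging of propidium iodide exclusion; bidirectional fit versus DMSO.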

Experiment [6] is described as follows: CEETOX_H295R_TESTO_noMTC: CeeTox H295R High-throughput Steroidogenesis Assay for Testosterone (TESTO), maximum tolerated concentration (MTC) filtered results only (AID 2283924). The conditions noted are these: actives raise or lower the signal. An outline of the steps:
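H295R cells prestimulated 48 h with 10 uM forskolin, then exposed 48 h to chemicals in 0.1% DMSO final. Testosterone in medium quantified by MTBE extraction and HPLC-MS/MS; bidirectional fit versus DMSO, concentrations […] filtered by MTT-based maximum tolerated concentration.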

Experiment [7] is described as follows: CEETOX_H295R_ESTRONE_noMTC: CeeTox H295R High-throughput Steroidogenesis Assay for Estrone, maximum tolerated concentration (MTC) filtered results only (AID 2283921). The conditions noted are these: actives raise or lower the signal. Summed up: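 H295R cells prestimulated 48 h with 10 uM forskolin, then exposed 48 h to chemical in 0.1% DMSO; medium estrone measured by HPLC-MS/MS after MTBE extraction and dansyl derivatization, fitted bidirectionally versus DMSO without MTT-based MTC filtering.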

In experiment [8] the target is T1, Thyroid hormone receptor alpha (Rattus norvegicus) + Thyroid hormone receptor beta (Rattus norvegicus) (UniProt P18113+P63059). The experiment is described as follows: TOX21_TR_LUC_GH3_Agonist_Followup: Tox21 GH3 Thyroid Hormone Receptor Agonism Luciferase Follow-Up Assay (AID 2283939; active means hit-call score of the fitted dose curve at least 0.9, where 1 is the maximum). Summed up: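 Rat GH3 cells (1,500/well) in serum-free assay medium, treated with 15-point series, 92 uM to 5 nM final, for 24 h at 37C. Luciferase via ONE-Glo luminescence; gain of signal fitted against DMSO, T3 positive control.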

For the next experiment, the target named is THRA (gene 7067) (UniProt P10827). The experiment is described as follows: TOX21_TRA_COA_Agonist_Followup_ratio: Tox21 Thyroid Hormone Receptor alpha Agonism through Coactivator Recruitment Follow-Up Assay, Ratio (AID 2283948). An outline of the steps:
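GST-TRa LBD 2.5 nM + 0.10% BSA + cpd; add fluorescein-SRC-2 200 nM, Tb-anti-GST 2 nM. TR-FRET ex 340, em 520/495 ratio. Norm: DMSO 0%, T3 100%; gain-of-signal fit.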

Experiment [9] deals with THRB (gene 7068) (UniProt P10828). The experiment is described as follows: TOX21_TRB_COA_Agonist_Followup_ratio: Tox21 Thyroid Hormone Receptor beta Agonism through Coactivator Recruitment Follow-Up Assay, Ratio (AID 2283963). An outline of the steps: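 Agonism is measured as coactivator recruitment in a purified-protein TR-FRET format, using GST-TRβ LBD at 5.0 nM, fluorescein-SRC-2 peptide at 200 nM and Tb-labeled anti-GST antibody at 2 nM. Values are 520:495 nm ratios relative to DMSO (0%) and T3 (100%).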

Experiment [10] concerns the target Retinoic acid receptor RXR-alpha (Homo sapiens) (UniProt P19793). The experiment is described as follows: TOX21_TR_RXR_BLA_Agonist_Followup_ratio: Tox21 Thyroid Hormone Receptor beta Retinoid X Receptor alpha (RXRa) Agonism Beta-lactamase (BLA) Follow-Up Assay, Ratio (AID 2283968; active means hit-call score of the fitted dose curve at least 0.9, where 1 is the maximum). Summed up: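 This follow-up tests whether responses seen in the TR GH3 luciferase agonist screen are specific, using a GAL4-driven beta-lactamase reporter for RXRa in HEK293T cells. Compound exposure lasts 16 h; signal is the cleaved/uncleaved substrate ratio.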

Experiment [11] addresses T1, Thyroid hormone receptor alpha (Rattus norvegicus) + Thyroid hormone receptor beta (Rattus norvegicus). The experiment can be described thus: TOX21_TR_LUC_GH3_Antagonist_Followup: Tox21 GH3 Thyroid Hormone Receptor Antagonism Luciferase Follow-Up Assay (AID 2283942; active means hit-call score of the fitted dose curve at least 0.9, where 1 is the maximum). An outline of the steps: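 Confirmatory qHTS, antagonist mode: T3 (1.0 nM final) + test cpd, 15 conc, 92 uM–5nM final, GH3 rat pituitary line, 24 h, 37C. Luc reporter, RLU vs DMSO.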

For experiment [12], the target named is THRB (gene 7068) (UniProt P10828). The experiment is described as follows: TOX21_TRB_BLA_Antagonist_Followup_ratio: Tox21 Thyroid Hormone Receptor beta Antagonism Beta-lactamase (BLA) Follow-Up Assay, Ratio (AID 2283958; active means hit-call score of the fitted dose curve at least 0.9, where 1 is the maximum). Summed up:
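In this antagonist-mode follow-up, a stably integrated GAL4-TRβ LBD fusion drives a UAS-beta-lactamase reporter in HEK293T cells. Loss of ratio signal relative to DMSO after 18 h treatment indicates activity; parallel CellTiter-Glo flags cytotoxicity.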

Experiment [13] in a line: TOX21_TRB_BLA_Antagonist_Followup_viability: Viability Assessment in the Tox21 Thyroid Hormone Receptor beta Antagonism Beta-lactamase (BLA) Follow-Up Assay (AID 2283961; active means hit-call score of the fitted dose curve at least 0.9, where 1 is the maximum). Summed up:
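Viability read as CellTiter-Glo ATP luminescence (loss of signal = cytotoxicity) in the same plates as the TRβ-bla readout. TRβ-LBD/GAL4 UAS-bla HEK293T cells were exposed to compounds, 11 concentrations in triplicate, for 18 h at 37C/5% CO2.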

Experiment [14] deals with THRB (gene 7068) (UniProt P10828). The experiment is described as follows: TOX21_TRB_COA_Antagonist_Followup_ratio: Tox21 Thyroid Hormone Receptor beta Antagonism through Coactivator Recruitment Follow-Up Assay, Ratio (AID 2283967; active means hit-call score of the fitted dose curve at least 0.9, where 1 is the maximum). Summed up: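 Test compound was incubated with 5.0 nM GST-TRβ LBD in 0.10% BSA. Then 200 nM fluorescein-SRC-2 peptide and 2 nM terbium anti-GST antibody were added. TR-FRET (520:495 nm) was measured and normalized to DMSO and T3 controls.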

A short description of experiment [15]: TOX21_TR_RXR_BLA_Antagonist_Followup_viability: Viability Assessment in the Tox21 Thyroid Hormone Receptor beta Retinoid X Receptor alpha (RXRa) Antagonism Beta-lactamase (BLA) Follow-Up Assay (AID 2283979; active means hit-call score of the fitted dose curve at least 0.9, where 1 is the maximum). An outline of the steps: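 Follow-up compounds (11 concentrations, triplicate) were incubated 16 h at 37C/5% CO2 with HEK293T RXRa-bla cells seeded at 2,500/well in charcoal-stripped-serum medium. ATP content by CellTiter-Glo luminescence gave viability; curves fitted in both directions against DMSO.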

The target in experiment [16] is PGR (gene 5241) (UniProt P06401). The experiment is described as follows: TOX21_PR_BLA_Followup_Antagonist_ratio: Tox21 HEK293 Progesterone Receptor (PR) Antagonism Beta-lactamase Follow-Up Assay, Ratio (AID 2283934; active means hit-call score of the fitted dose curve at least 0.9, where 1 is the maximum). Summed up: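 Antagonist mode used 1 nM R5020 (final) as agonist on a beta-lactamase reporter line in HEK293T cells. Activity was taken from the substrate cleavage ratio after 16 hr exposure.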

Experiment [17] is described as follows: TOX21_PR_BLA_Followup_Agonist_viability: Viability Assessment in the Tox21 HEK293 Progesterone Receptor (PR) Agonism Beta-lactamase Follow-Up Assay (AID 2283935; active means hit-call score of the fitted dose curve at least 0.9, where 1 is the maximum;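 further: cells exposed to compound for 16 hr at 37 °C; signal loss means lower viability so actives are cytotoxic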). An outline of the steps:
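Multiplexed viability counter-screen: ATP-coupled luciferase signal measured after 30 min at room temperature, following 16 hr compound treatment of PR-UAS-bla HEK293T cells grown in charcoal-stripped serum.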

Experiment [18] is described as follows: TOX21_PR_BLA_Followup_Antagonist_viability: Viability Assessment in the Tox21 HEK293 Progesterone Receptor (PR) Antagonism Beta-lactamase Follow-Up Assay (AID 2283936; active means hit-call score of the fitted dose curve at least 0.9, where 1 is the maximum;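 further: hits lower the luminescence signal meaning cytotoxicity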). Summed up:
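PR-UAS-bla HEK293T cells (3,000/well, 2% charcoal-stripped FBS) given compound plus R5020 agonist, 16 h at 37C. CellTiter-Glo added after bla read, 30 min at room temperature; luminescence loss indicates cytotoxicity.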

Experiment [19] concerns the target PGR (gene 5241) (UniProt P06401). The experiment is described as follows: TOX21_PR_LUC_Followup_Antagonist: Tox21 HEK293 Progesterone Receptor (PR) Antagonism Luciferase Follow-Up Assay (AID 2283938; active means hit-call score of the fitted dose curve at least 0.9, where 1 is the maximum;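 further: curve fitted upward as signal gain over DMSO baseline despite antagonist label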). An outline of the steps:
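Luminescence from ONE-Glo reagent, measured after 30 min at room temperature, served as readout. Cells (HEK293 carrying PR-A-luc) had been treated 16 h at 37C with DMSO-dissolved compounds. Activity was fitted against DMSO controls.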

Chain of THRB (gene 7068) (P10828 whole entry, looked up, the tested form may be a part): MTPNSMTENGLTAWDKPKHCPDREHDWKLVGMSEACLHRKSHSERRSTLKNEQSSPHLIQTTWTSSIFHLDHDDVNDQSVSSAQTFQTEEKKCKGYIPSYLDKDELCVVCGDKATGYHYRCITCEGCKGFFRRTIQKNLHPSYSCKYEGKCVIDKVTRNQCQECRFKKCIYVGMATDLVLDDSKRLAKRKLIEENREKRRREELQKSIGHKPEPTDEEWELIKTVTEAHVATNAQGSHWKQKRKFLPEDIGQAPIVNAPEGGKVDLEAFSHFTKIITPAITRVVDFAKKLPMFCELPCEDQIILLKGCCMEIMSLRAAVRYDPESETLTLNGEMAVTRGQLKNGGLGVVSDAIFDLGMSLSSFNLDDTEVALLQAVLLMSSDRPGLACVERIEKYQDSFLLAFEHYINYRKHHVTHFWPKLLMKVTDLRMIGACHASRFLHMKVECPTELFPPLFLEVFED
Chain of PGR (gene 5241) (P06401 whole entry, looked up): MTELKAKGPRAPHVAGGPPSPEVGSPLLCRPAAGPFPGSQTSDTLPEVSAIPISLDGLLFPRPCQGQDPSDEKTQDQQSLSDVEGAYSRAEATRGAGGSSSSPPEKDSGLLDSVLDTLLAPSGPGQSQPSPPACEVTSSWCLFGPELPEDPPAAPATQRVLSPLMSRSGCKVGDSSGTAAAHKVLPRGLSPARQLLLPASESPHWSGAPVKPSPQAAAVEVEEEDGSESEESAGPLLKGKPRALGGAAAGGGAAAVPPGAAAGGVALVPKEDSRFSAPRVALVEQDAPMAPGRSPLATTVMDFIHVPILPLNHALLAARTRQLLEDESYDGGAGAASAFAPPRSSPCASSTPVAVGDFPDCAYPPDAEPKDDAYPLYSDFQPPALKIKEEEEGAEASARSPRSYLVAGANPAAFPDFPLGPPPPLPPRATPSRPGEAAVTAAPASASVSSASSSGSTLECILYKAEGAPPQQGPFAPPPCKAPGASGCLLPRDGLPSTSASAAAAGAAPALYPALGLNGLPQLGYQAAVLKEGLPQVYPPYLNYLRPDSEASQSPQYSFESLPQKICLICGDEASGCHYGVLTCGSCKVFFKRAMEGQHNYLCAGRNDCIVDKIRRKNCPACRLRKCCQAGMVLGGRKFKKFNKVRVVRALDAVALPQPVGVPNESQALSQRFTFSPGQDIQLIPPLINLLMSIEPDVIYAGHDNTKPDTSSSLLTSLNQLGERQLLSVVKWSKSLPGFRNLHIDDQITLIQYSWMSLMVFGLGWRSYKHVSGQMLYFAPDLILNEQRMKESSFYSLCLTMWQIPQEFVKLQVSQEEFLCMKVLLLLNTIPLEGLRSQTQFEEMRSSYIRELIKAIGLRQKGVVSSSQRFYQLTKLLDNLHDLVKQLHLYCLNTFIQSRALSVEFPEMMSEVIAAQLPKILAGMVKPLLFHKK
Chain of Retinoic acid receptor RXR-alpha (Homo sapiens) (P19793 whole entry, looked up, the tested form may be a part): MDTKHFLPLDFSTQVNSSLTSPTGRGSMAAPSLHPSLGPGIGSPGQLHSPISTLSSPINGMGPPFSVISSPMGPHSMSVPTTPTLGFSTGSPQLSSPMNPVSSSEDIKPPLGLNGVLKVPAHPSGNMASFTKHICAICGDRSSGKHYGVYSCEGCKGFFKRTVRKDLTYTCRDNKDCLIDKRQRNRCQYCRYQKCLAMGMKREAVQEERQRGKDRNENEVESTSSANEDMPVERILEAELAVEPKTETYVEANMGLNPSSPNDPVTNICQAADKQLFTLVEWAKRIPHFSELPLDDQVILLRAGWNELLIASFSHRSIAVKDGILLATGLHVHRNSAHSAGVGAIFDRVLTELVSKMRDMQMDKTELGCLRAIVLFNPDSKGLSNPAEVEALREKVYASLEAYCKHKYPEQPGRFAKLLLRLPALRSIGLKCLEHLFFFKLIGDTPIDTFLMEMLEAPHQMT
T1 sequence (P63059 whole entry, looked up): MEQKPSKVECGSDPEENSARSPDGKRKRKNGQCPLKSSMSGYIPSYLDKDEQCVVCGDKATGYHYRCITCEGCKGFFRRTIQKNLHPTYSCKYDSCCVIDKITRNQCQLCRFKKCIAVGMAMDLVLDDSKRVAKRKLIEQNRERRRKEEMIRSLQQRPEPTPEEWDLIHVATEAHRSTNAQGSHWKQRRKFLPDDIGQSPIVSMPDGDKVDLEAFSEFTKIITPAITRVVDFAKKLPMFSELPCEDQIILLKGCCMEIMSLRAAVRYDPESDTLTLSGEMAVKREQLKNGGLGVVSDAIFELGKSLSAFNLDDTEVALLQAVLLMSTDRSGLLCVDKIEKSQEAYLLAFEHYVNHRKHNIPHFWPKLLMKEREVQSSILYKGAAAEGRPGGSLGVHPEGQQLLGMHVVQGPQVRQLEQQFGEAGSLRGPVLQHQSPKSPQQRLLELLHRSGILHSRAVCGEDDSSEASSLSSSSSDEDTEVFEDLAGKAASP
T1 sequence (P18113 whole entry, looked up): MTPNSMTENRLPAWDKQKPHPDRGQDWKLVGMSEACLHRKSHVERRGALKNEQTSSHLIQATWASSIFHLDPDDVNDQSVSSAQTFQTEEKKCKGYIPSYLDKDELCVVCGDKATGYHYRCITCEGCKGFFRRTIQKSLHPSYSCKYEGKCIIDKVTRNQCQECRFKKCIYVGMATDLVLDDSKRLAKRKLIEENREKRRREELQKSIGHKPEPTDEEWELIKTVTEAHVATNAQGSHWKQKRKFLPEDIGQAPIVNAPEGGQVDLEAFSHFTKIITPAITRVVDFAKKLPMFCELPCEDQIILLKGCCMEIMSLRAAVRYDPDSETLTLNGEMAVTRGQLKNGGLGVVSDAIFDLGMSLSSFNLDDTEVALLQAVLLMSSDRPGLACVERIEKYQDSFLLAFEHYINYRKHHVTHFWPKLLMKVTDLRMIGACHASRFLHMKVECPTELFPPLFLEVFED
Chain of THRA (gene 7067) (P10827 whole entry, looked up, the tested form may be a part): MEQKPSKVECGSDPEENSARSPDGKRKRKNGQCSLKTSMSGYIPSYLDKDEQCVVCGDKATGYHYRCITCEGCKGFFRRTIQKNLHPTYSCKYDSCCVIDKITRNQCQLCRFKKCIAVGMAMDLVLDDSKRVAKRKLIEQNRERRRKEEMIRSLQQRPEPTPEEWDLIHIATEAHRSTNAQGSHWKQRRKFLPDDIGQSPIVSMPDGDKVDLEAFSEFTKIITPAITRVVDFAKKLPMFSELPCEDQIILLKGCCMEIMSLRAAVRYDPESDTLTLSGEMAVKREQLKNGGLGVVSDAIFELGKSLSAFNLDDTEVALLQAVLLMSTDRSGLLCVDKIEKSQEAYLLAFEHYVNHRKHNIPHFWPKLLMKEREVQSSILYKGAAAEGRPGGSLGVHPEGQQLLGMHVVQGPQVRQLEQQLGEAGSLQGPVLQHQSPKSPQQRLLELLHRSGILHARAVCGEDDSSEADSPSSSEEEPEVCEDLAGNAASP

In the case of `CC(C)OC(=O)C(C)(C)Oc1ccc(C(=O)c2ccc(Cl)cc2)cc1`, the result in experiment [1], in experiment [2], in experiment [3], in experiment [4] and in [5] was inactive.

Regarding `O=C(Oc1ccccc1)c1cccc(C(=O)Oc2ccccc2)c1`, the call in [6] was inactive.

As to `Nc1nc(=S)c2[nH]cnc2[nH]1`, the outcome in experiment [7] was inactive. Further, the AC50 in experiment [6] is 74.5 µM (active).

Turning to `CCN(CC)CCOc1ccc(C(=C(Cl)c2ccccc2)c2ccccc2)cc1`, the AC50 in experiment [1] is 82.4 µM (active); in experiment [2], 65.3 µM (active); in experiment [3], 54.8 µM (active); in experiment [4], 70 µM (active); in experiment [5], 65.8 µM (active).

On to `CC(=O)O[C@]1(C(C)=O)CC[C@H]2[C@@H]3C=C(Cl)C4=CC(=O)[C@@H]5C[C@@H]5[C@]4(C)[C@H]3CC[C@@]21C`, for which the outcome in [1], in experiment [2], in [3], in experiment [4] and in experiment [5] was inactive.

For `NC(=Nc1ccccc1)Nc1ccccc1`, the result in experiment [7] was inactive.

As for `Cc1occc(=O)c1O`, the result (in [8]; in the experiment with THRA (gene 7067); with THRB (gene 7068) [9]; in experiment [10]) was inactive.

For the compound `Nc1nc(Cl)nc2c1ncn2[C@H]1C[C@H](O)[C@@H](CO)O1`, the result (in experiment [11]; in the experiment with THRB (gene 7068) [12]; in experiment [13]; with THRB (gene 7068) [14]; in experiment [1]; in [2]) was inactive. Besides, the outcome in [3], in [4], in experiment [5] and in [15] was inactive.

As to `Cc1c(C)c2c(c(C)c1O)CCC(C)(COc1ccc(CC3SC(=O)NC3=O)cc1)O2` (configuration not stated), the result in experiment [1], in experiment [2], in experiment [3], in experiment [4] and in experiment [5] was inactive.

Take `COC(=O)[C@H]1[C@H]2C[C@@H]3c4[nH]c5cc(OC)ccc5c4CCN3C[C@H]2C[C@@H](OC(=O)c2cc(OC)c(OC)c(OC)c2)[C@@H]1OC`: the outcome in experiment [1], in experiment [2], in experiment [3], in experiment [4] and in experiment [5] was inactive.

With `CC(=O)[C@@]1(O)CC[C@H]2[C@@H]3CCC4=CC(=O)CC[C@]4(C)[C@H]3CC[C@@]21C`, the outcome (in the experiment with PGR (gene 5241) [16]; in [17]; in [18]; with PGR (gene 5241) [19]) was inactive.

For orientation: AC50 means the concentration at which the activity in the assay is half-maximal.
